Results taken from PubChem BioAssay AID1159580 (chemical genetic matrix, 2015).
Several values for one entry are separate records, joined by “and”; a condition that tells them apart may be missing. Equal values may be shown once. Out of some 5,500 compounds screened, about 2,000 (36%) were called active. Roughly 18% stayed inconclusive and do not appear here. Cut-off read from the data, not from the text of the source: active = normalized growth mostly below about 0.91 (no sharp cut-off); inconclusive = no clear call, values can overlap the other calls; inactive = mostly above about 0.92. The list shows a part of the results.

Assay: chemical genetic growth profiling, strain panel (AID 1159580);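 note: tested at 20 µM; growth read once vehicle control cultures reached saturation at 30 °C; 1 = growth at the plate median or of vehicle wells; lower values mean less growth of the strain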
Details: S. cerevisiae deletion strains, growth OD

Measured: normalized growth

C[C@@H]1CC2C3CCC4=CC(=O)C=C[C@]4(C)[C@@]3(F)[C@@H](O)C[C@]2(C)[C@@]1(O)C(=O)COP(=O)(O)O (stereo partly drawn)
inactive: locus YAL021C, strain ccr4, active compounds read low 0.961 | locus YAL026C, strain drs2, active compounds read low 0.985 | locus YAL030W, strain snc1, active compounds read low 0.996 | locus YBL061C, strain skt5, active compounds read low 0.978 | locus YBR009C, strain hhf1, active compounds read low 0.976 | locus YBR021W, strain FUR4, active compounds read low 1.02 | locus YBR023C, strain chs3, active compounds read low 0.981 | locus YBR171W, strain sec66, active compounds read low 0.944 | locus YBR229C, strain ROT2, active compounds read low 1 | locus YBR231C, strain swc5, active compounds read low 0.955 | locus YBR279W, strain paf1, active compounds read low 0.989 | locus YCL011C, strain gbp2, active compounds read low 0.997 | locus YCL016C, strain dcc1, active compounds read low 1.02 | locus YCL029C, strain bik1, active compounds read low 1.01 | locus YCL061C, strain MRC1, active compounds read low 0.971 | locus YCL069W, strain vba3, active compounds read low 0.996 | locus YCR088W, strain abp1, active compounds read low 0.975 | locus YDL005C, strain med2, active compounds read low 0.987 | locus YDL035C, strain GPR1, active compounds read low 1.03 | locus YDL040C, strain nat1, active compounds read low 0.964 | locus YDL074C, strain BRE1, active compounds read low 1.02 | locus YDL101C, strain DUN1, active compounds read low 1.01 | locus YDL134C, strain PPH21, active compounds read low 1.02 | locus YDL185W, strain tfp1, active compounds read low 1 | locus YDL192W, strain arf1, active compounds read low 1.01 | locus YDR001C, strain nth1, active compounds read low 0.94 | locus YDR069C, strain doa4, active compounds read low 0.942 | locus YDR101C, strain arx1, active compounds read low 0.996 | locus YDR137W, strain rgp1, active compounds read low 0.97 | locus YDR159W, strain sac3, active compounds read low 0.961 | locus YDR162C, strain NBP2, active compounds read low 1.02 | locus YDR195W, strain ref2 0.936 | locus YDR297W, strain sur2, active compounds read low 0.979 | locus YDR318W, strain mcm21, active compounds read low 0.992 | locus YDR334W, strain swr1, active compounds read low 0.943 | locus YDR335W, strain msn5, active compounds read low 0.949 | locus YDR388W, active compounds read low 1 | locus YDR392W, strain spt3, active compounds read low 1.06 | locus YDR502C, strain sam2, active compounds read low 1.01 | locus YEL003W, strain gim4, active compounds read low 0.98 | locus YEL037C, strain rad23, active compounds read low 0.978 | locus YEL061C, strain CIN8 (second series), active compounds read low 0.961 | locus YEL061C, strain CIN8, active compounds read low 1.01 | locus YER015W, strain faa2, active compounds read low 0.98 | locus YER016W, strain bim1, active compounds read low 1.02 | locus YER110C, active compounds read low 1.01 | locus YER111C, strain swi4, active compounds read low 0.98 | locus YER155C, strain BEM2 (second series), active compounds read low 0.972 | locus YER155C, strain BEM2, active compounds read low 1.01 | locus YER167W, strain BCK2, active compounds read low 1.01 | locus YFR010W, strain ubp6, active compounds read low 0.936 | locus YGL078C, strain dbp3, active compounds read low 1.01 | locus YGL086W, strain mad1, active compounds read low 1.02 | locus YGL167C, strain pmr1, active compounds read low 0.954 | locus YGL173C, strain kem1, active compounds read low 1 | locus YGL227W, strain vid30, active compounds read low 0.972 | locus YGL240W, strain doc1, active compounds read low 0.957 | locus YGL248W, strain PDE1, active compounds read low 0.998 | locus YGL253W, strain hxk2, active compounds read low 0.99 | locus YGR135W, strain pre9, active compounds read low 1 | locus YGR229C, strain SMI1, active compounds read low 1.01 | locus YGR252W, strain gcn5, active compounds read low 0.929 | locus YHR013C, strain ard1, active compounds read low 1 | locus YHR027C, strain rpn1, active compounds read low 0.982 | locus YHR030C, strain SLT2, active compounds read low 1.01 and 0.995 | locus YHR079C, strain IRE1 (second series), active compounds read low 0.992 | locus YHR079C, strain IRE1, active compounds read low 1 | locus YHR094C, strain hxt1, active compounds read low 1 | locus YHR129C, strain ARP1, active compounds read low 1.01 | locus YHR142W, strain chs7, active compounds read low 0.976 | locus YHR200W, strain rpn10, active compounds read low 1 | locus YIL066C, strain RNR3, active compounds read low 1.03 | locus YIL073C, strain SPO22, active compounds read low 1.02 | locus YIL125W, strain kgd1, active compounds read low 0.994 | locus YIR030C, strain dcg1, active compounds read low 1.01 | locus YJL092W, strain hpr5, active compounds read low 0.987 | locus YJL095W, strain BCK1 (second series), active compounds read low 0.982 | locus YJL095W, strain BCK1, active compounds read low 1.01 and 0.997 | locus YJL115W, strain asf1, active compounds read low 0.959 | locus YJL129C, strain trk1, active compounds read low 0.942 | locus YJL134W, strain LCB3, active compounds read low 1.01 | locus YJL154C, strain vps35, active compounds read low 0.952 | locus YJL164C, strain tpk1, active compounds read low 1.02 | locus YJL166W, strain qcr8, active compounds read low 0.917 | locus YJL168C, strain set2, active compounds read low 0.992 | locus YJL187C, strain SWE1 (second series), active compounds read low 1.01 | locus YJL187C, strain SWE1, active compounds read low 0.988 | locus YJR043C, strain POL32, active compounds read low 1.02
